± gives the standard deviation of the averaged measurements. In all, about 4,100 sequences were measured (“relative kcat/Km (krel) vs genomic leader AAAGAU”: median about 1.7, highest 2% from about 6.5 on). Many of the other results were omitted from the sample, so the highest values are more common in it than they were.
Target: T1, E. coli RNase P holoenzyme (M1 P RNA + rnpA protein) (UniProt P0A7Y8)
T1 sequence: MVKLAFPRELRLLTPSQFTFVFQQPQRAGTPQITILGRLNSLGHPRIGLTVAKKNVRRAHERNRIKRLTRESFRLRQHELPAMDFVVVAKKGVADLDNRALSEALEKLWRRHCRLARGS
Experiment: relative kcat/Km (krel) vs genomic leader AAAGAU (relative (reference leader = 1)); higher = faster RNase P cleavage
Method: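 HTS-Kin: a pool of ptRNA-Met (21C construct) with all 4096 combinations of 5' leader nucleotides N(-6) to N(-1) was processed in vitro by E. coli RNase P (P RNA + rnpA/C5 protein) under multiple-turnover conditions at 37 C, pH 8, 17.5 mM MgCl2. Residual substrate was Illumina-sequenced at several fractions reacted, and relative kcat/Km (krel) was computed by internal competition kinetics, calibrated to the genomic leader (AAAGAU = 1). The listed hexamer is the varied N(-6)..N(-1) leader (DNA letters), and it sits between a fixed 5' stem-loop flank (GCAUGCACGAAAGUGCGUGCUAUGAA) and the mature tRNA-Met starting GGCUACGUAGCUCAGUUGG. Two technical replicates are averaged.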

[1] = fraction of substrate reacted: ~9-10% (9.79% repeat 1, 9.1% repeat 2)
[2] = fraction of substrate reacted: ~13-16% (15.68% repeat 1, 13.17% repeat 2)
[3] = fraction of substrate reacted: ~26-29% (28.66% repeat 1, 26.4% repeat 2)

Row | Sequence | relative kcat/Km [1] | relative kcat/Km [2] | relative kcat/Km [3]
1 | GGCGCT | 1.32 ± 0.23 | 0.701 ± 0.31 | 1.43 ± 0.38
2 | AACTAT | 3.41 ± 0.78 | 4.44 ± 0.83 | 6.43 ± 3.1
3 | TCTCAC | 3.41 ± 1.3 | 4.45 ± 1.3 | 6.16 ± 2.3
4 | GCCTGG | – | – | 0.776 ± 0.2
5 | CACCAC | 3.5 ± 0.91 | 3.81 ± 1.5 | 5.55 ± 2.2
6 | TTGAGA | 2.45 ± 0.5 | 2.31 ± 0.38 | 3.09 ± 0.91
7 | GTCTGC | 3.58 ± 1.3 | 4.94 ± 1.2 | 7.11 ± 3.3
8 | CAGCTA | 1.51 ± 0.56 | 1.21 ± 0.27 | 1.85 ± 0.51
9 | AGTTAG | 2.06 ± 1.1 | 2.34 ± 0.29 | 4.77 ± 1.3
10 | TGCCAT | 2.8 ± 0.93 | 2.89 ± 0.61 | 4.45 ± 1.8
11 | GTCATA | 4.4 ± 2 | 4.91 ± 0.65 | 7.54 ± 3
12 | ATCTTG | – | 1.15 ± 0.053 | 2.716 ± 0.019
13 | TCCAAG | 2.34 ± 1.2 | 1.77 ± 1.2 | 4.8 ± 1.6
14 | GGTCTT | – | 1.32 ± 0.41 | 1.72 ± 0.37
15 | GACCAC | 2.53 ± 1.4 | 3.51 ± 0.65 | 5.22 ± 1.2
16 | TAATAA | 3.59 ± 2 | 4.41 ± 0.57 | 5.5 ± 2.2
17 | TTCGAG | – | 1.96 ± 0.07 | 4.8 ± 1
18 | CTCTTC | 3.63 ± 0.69 | 4.38 ± 0.62 | 6.47 ± 2.3
19 | CCCTCT | 2.96 ± 0.6 | 3.23 ± 0.81 | 3.9 ± 0.73
20 | TTTAAT | 3.19 ± 1.8 | 3.87 ± 0.24 | 5.8 ± 2.3
21 | AGCTCA | 2.57 ± 1.9 | 2.16 ± 0.53 | 3.13 ± 1.1
22 | TGTAGG | – | 0.426 ± 0.27 | 1.61 ± 0.48
23 | CTCATC | 3.63 ± 1 | 4.57 ± 0.43 | 6.8 ± 2.4
24 | TGTATG | – | – | 1.93 ± 0.25
25 | AAGCAT | 2.34 ± 0.52 | 2.87 ± 1 | 3.28 ± 1.9
26 | GTCTTT | 4.65 ± 1.2 | 5.87 ± 1.4 | 8.44 ± 3.8

Row | Sequence | relative kcat/Km [1] | relative kcat/Km [2] | relative kcat/Km [3]
27 | TGCTCC | 2.19 ± 0.87 | 2.31 ± 0.43 | 2.87 ± 0.78
28 | GTACAG | – | – | 1.99 ± 0.4
29 | ATCCGA | 4.57 ± 1.7 | 4.95 ± 0.73 | 7.19 ± 2.7
30 | TCCAGG | – | – | 2.14 ± 0.84
31 | GTCGAG | 2.05 ± 1.5 | 2.123 ± 0.001 | 4.03 ± 1.6
32 | ACACCT | 2.6 ± 1.3 | 1.66 ± 0.33 | 2.53 ± 1.6
33 | TCCGCC | 4.39 ± 0.68 | 5.9 ± 0.79 | 7.97 ± 3.5
34 | AGAAAA | 3.05 ± 0.94 | 2.65 ± 0.37 | 3.92 ± 1.1
35 | TGAAAG | – | 1.15 ± 0.57 | 2.65 ± 0.8
36 | TCACGC | 2.24 ± 0.65 | 3 ± 0.93 | 4.05 ± 1.5
37 | TACAAG | 1.6 ± 0.23 | 2.38 ± 0.42 | 4.49 ± 1.9
38 | GCAATG | – | – | 1.35 ± 0.34
39 | CTAAAA | 2.15 ± 0.51 | 2.43 ± 0.18 | 2.89 ± 0.88
40 | ATGAGA | 0.619 ± 0.34 | 0.964 ± 0.71 | 2.28 ± 0.37
41 | CCCATA | 2.83 ± 1.3 | 3.03 ± 0.6 | 4.43 ± 1.7
42 | ATGTAC | 3.03 ± 0.37 | 3.81 ± 0.94 | 5.39 ± 2.7
43 | TGATTC | 1.39 ± 0.61 | 2.97 ± 1.2 | 3.89 ± 1.8
44 | ATCTGC | 3.18 ± 0.4 | 3.94 ± 1.9 | 6.13 ± 3
45 | CAGCAA | 2.5 ± 1.1 | 2.58 ± 0.032 | 3.08 ± 1
46 | ACCTAC | 3.44 ± 1.2 | 4.53 ± 0.77 | 5.77 ± 2.1
47 | CCCTAC | 4.32 ± 1.6 | 5.08 ± 2.3 | 7.32 ± 3.6
48 | CGAGAG | 0.809 ± 0.14 | – | 0.931 ± 0.1
49 | TACCGA | 2.83 ± 0.7 | 4.89 ± 1.1 | 7.04 ± 2.7
50 | TCGTAC | 4.21 ± 1.1 | 5.11 ± 1.9 | 7.91 ± 3.5
51 | TGCGGT | – | – | 2.25 ± 1.2

— the supplement of paper PMC9433436
